Reference: PubChem BioAssay (Tox21)
Records with an inconclusive call do not appear. The source made the active and inactive calls. Unless noted, the call rests on the fitted dose curve.

Assays:
[1] = Nuclear factor erythroid 2-related factor 2/antioxidant responsive element (Nrf2/ARE) small molecule agonists: qHTS cell viability counter screen in human keratinocytes (AID 1919968; active means well fitted curve in the direction sought with a large enough effect in the repeat runs; an effect the other way counts as inactive or inconclusive; further: nearly all actives have a fitted effect of over 55% in size)
Method in brief: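 Cytotoxicity was multiplexed with the Nrf2/ARE luciferase assay in the same wells. Stably transfected HaCaT keratinocytes were treated with test compounds for 23 h at 37 C. Cell viability was then measured by CellTiter-Fluor fluorescence.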

[2] = Nuclear factor erythroid 2-related factor 2/antioxidant responsive element (Nrf2/ARE) small molecule agonists: luciferase reporter gene qHTS assay in human keratinocytes (AID 1919969); further: nearly all actives have a fitted effect of over 35% in size
[3] = target: Gonadotropin-releasing hormone receptor (Homo sapiens) (UniProt P30968); test: Human gonadotropin-releasing hormone receptor (GnRHR) small molecule agonists, calcium flux assay in GnRHR-HEK293 cells (AID 1920063); further: nearly all actives have a fitted effect of over 35% in size
Method in brief: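 Agonist activity was measured as intracellular calcium flux in HEK293 cells engineered to stably express human GnRHR. After dye loading for 1 hour at 37 C, compounds in DMSO were added and fluorescence was followed for 3 minutes.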

[4] = target: KiSS-1 receptor (Homo sapiens) (UniProt Q969F8); test: Human kisspeptin (KISS1R) small molecule agonists, calcium flux assay in KISS1R-HEK293 cells (AID 1920064; active means well fitted curve in the direction sought with a large enough effect in the repeat runs; an effect the other way counts as inactive or inconclusive)
Method in brief: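 Agonist activity is monitored as intracellular calcium rise in engineered HEK293 cells carrying human KISS1R. Cells are dye-loaded for 1 h at 37 C before compound addition, and fluorescence is recorded for 3 min.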

[5] = G protein-coupled receptor (GPCR) small molecule agonists, calcium flux assay: HEK293 wild type cell line counter screen (AID 1920065)
Method in brief: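 Seed cells, incubate 18 h (37 C, 5% CO2); add calcium dye, 1 h at 37 C; pin-transfer compounds, ATP control or DMSO; read fluorescence 480/540 nm each second for 3 min.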

[6] = p53 small molecule agonists, cell-based qHTS assay with human liver microsomes (AID 1963577)
Method in brief: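 Cells carrying a p53-responsive bla reporter were rested 5 h (37 C, 5% CO2) before compound transfer. Human liver microsomes plus NADPH, 0.5 mg/mL final apiece, supplied metabolism during the 16 h 37 C exposure.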

[7] = p53 small molecule agonists, cell-based qHTS assay with rat liver microsomes (AID 1963578)
Method in brief: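 Fluorescence from a beta-lactamase reporter under a p53 response element was measured after cells had been incubated 16 h at 37 C with test compound and rat liver microsomes plus NADPH (0.5 mg/mL final each).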

[8] = p53 small molecule agonists, cell-based qHTS assay with human liver microsomes: qHTS cell viability counter screen (AID 1963579); further: nearly all actives have a fitted effect of over 45% in size
Method in brief: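 Seed p53RE-bla cells at 4,000 per well; incubate 5 h at 37 C; add compound, human liver microsomes and NADPH; incubate 16 h at 37 C; add CellTiter-Glo; after 30 min at room temperature, read luminescence.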

[9] = p53 small molecule agonists, cell-based qHTS assay with rat liver microsomes: qHTS cell viability counter screen (AID 1963580); further: nearly all actives have a fitted effect of over 45% in size
Method in brief: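 After the beta-lactamase ratio was read, CellTiter-Glo was added to the same wells and luminescence measured at 30 min; cells had been treated 16 h at 37 C with compounds, rat liver microsomes and NADPH (0.5 mg/mL final each).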

[10] = p53 small molecule agonists, cell-based qHTS assay: qHTS cell viability counter screen (AID 1963581); further: nearly all actives have a fitted effect of over 45% in size
Method in brief: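 Viability was counter-screened in parallel with the p53 agonist reporter by measuring intracellular ATP luminescence in the same HCT-116 p53RE-bla wells after 16 h compound treatment at 37 C.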

[11] = p53 small molecule agonists, cell-based qHTS assay (AID 1963582; active means well fitted activation curve with a large enough effect in the signal ratio in the repeat runs, not every such curve was filed as active; the % refers to the signal ratio)
Method in brief: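 Cells carrying a p53-responsive bla reporter are treated with test compounds for 16 h at 37 C; beta-lactamase activity is then detected with LiveBLAzer B/G FRET substrate after 2 h at room temperature.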

[12] = target: 5-hydroxytryptamine receptor 2A (Homo sapiens) (UniProt P28223); test: 5-hydroxytryptamine receptor 2A (HTR2A) small molecule agonists, cell-based qHTS assay (AID 1963587); further: nearly all actives have a fitted effect of over 30% in size
Method in brief: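 CHO cells stably expressing human HTR2A, plated 18 h, loaded with calcium dye 1 h at 37 C. Agonist mode: compounds added and intracellular calcium fluorescence recorded kinetically for 2 min at 1 sec intervals.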

[13] = target: Muscarinic acetylcholine receptor M1 (Homo sapiens) (UniProt P11229); test: Cholinergic receptor muscarinic 1 (CHRM1) small molecule antagonists, cell-based qHTS assay (AID 1963588); further: nearly all actives have a fitted effect of over 40% in size
Method in brief: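 Compounds were tested at 15 concentrations in three independent runs. Dye-loaded CHRM1-CHO cells were exposed 5 min at room temperature before stimulation by acetylcholine added at 50nM. Intracellular calcium was read kinetically on FDSS for 3 min.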

[14] = target: Muscarinic acetylcholine receptor M1 (Homo sapiens) (UniProt P11229); test: Cholinergic receptor muscarinic 1 (CHRM1) small molecule agonists, cell-based qHTS assay (AID 1963589); further: nearly all actives have a fitted effect of over 35% in size
Method in brief: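 Cells were plated and incubated 18 h at 37 C/5% CO2, loaded with calcium dye for 1 h at 37 C, then treated with compounds in DMSO. Fluorescence was recorded kinetically at 1 sec intervals.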

[15] = cAMP Responsive Elements (CRE) small molecule agonists, cell-based qHTS assay (AID 1963590)
Method in brief: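 Cells carrying a CRE-driven beta-lactamase reporter (HEK 293T) are seeded, incubated overnight (18 h), and treated with test compounds for 3 h at 37 C; reporter activity is then detected with a FRET substrate after 2 h at room temperature.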

[16] = cAMP Responsive Elements (CRE) small molecule antagonists, cell-based qHTS assay (AID 1963591; active means well fitted inhibition curve with a large enough effect in the signal ratio in the repeat runs, not every such curve was filed as active; the % refers to the signal ratio)
Method in brief: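 Cells (CRE-bla HEK 293T, DMEM with 10% dialyzed FBS and 25 mM HEPES) are seeded and incubated 18 h. Compounds are added with NKH477 agonist at 0.25 uM final for 3 h, then FRET substrate for 2 h.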

[17] = target: Beta-2 adrenergic receptor (Homo sapiens) (UniProt P07550); test: Adrenergic beta2 receptor (ADRB2) small molecule antagonists, cell-based qHTS assay (AID 1963592); further: series mostly up to about 92 µM; nearly all actives have a fitted effect of over 50% in size
Method in brief: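 Assay format: CHO-ADRB2 cells, 18-20hr seeding at 37C/5% CO2, then compound plus 1nM isoproterenol agonist mix for 0.5hr RT. Homogeneous time-resolved fluorescence cAMP detection after 1hr, expressed as 665/615 nm ratio.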

[18] = target: D(2) dopamine receptor (Homo sapiens) (UniProt P14416); test: Dopamine D2 receptor (DRD2) small molecule agonists, cell-based qHTS assay (AID 1963594); further: nearly all actives have a fitted effect of over 35% in size
Method in brief: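 HEK293 cells stably expressing human DRD2, pre-treated with PDE inhibitor Ro20-1724 (0.1 mM final) and compound 10 min at room temperature, then stimulated with NKH477 (200nM […]) for 30 min. cAMP read by HTRF (665/620 nm).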

[19] = target: D(2) dopamine receptor (Homo sapiens) (UniProt P14416); test: Dopamine D2 receptor (DRD2) small molecule antagonists, cell-based qHTS assay (AID 1963595; active means well fitted inhibition curve with a large enough effect in the signal ratio in the repeat runs, with a control signal flat; the % refers to the signal ratio)
Method in brief: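 HEK293 cells stably expressing DRD2, preincubated with 0.1 mM Ro20-1724 and compounds 10 min, were stimulated with 200 nM NKH477 plus 12 nM quinpirole for 30 min at room temperature; cAMP measured by HTRF (665/620 nm).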

[20] = target: Beta-2 adrenergic receptor (Homo sapiens) (UniProt P07550); test: Adrenergic beta2 receptor (ADRB2) small molecule agonists, cell-based qHTS assay (AID 1963593);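 further: CHO cells stably overexpressing human ADRB2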
Method in brief: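 CHO cells stably over-expressing ADRB2 were plated overnight at 37C, then dosed with compounds plus a stimulation mix containing 100uM IBMX and 25uM Ro-20-1724 for 0.5hr at room temperature. cAMP was measured by HTRF competition, 1hr.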

Measured: Potency

5-hydroxytryptamine receptor 2A (Homo sapiens), sequence (P28223 whole entry, looked up): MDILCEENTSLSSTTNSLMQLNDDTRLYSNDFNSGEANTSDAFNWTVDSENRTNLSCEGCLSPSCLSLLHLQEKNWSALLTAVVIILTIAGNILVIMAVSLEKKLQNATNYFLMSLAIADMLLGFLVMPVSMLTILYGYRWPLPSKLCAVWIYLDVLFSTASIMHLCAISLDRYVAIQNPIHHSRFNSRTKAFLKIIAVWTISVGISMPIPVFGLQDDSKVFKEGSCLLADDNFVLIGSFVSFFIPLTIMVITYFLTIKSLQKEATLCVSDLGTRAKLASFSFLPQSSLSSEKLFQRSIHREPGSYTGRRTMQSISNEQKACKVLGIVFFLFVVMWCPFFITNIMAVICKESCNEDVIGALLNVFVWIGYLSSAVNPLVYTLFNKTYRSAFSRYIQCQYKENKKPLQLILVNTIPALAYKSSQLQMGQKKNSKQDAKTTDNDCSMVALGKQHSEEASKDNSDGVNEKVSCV
Beta-2 adrenergic receptor (Homo sapiens), sequence (P07550 whole entry, looked up): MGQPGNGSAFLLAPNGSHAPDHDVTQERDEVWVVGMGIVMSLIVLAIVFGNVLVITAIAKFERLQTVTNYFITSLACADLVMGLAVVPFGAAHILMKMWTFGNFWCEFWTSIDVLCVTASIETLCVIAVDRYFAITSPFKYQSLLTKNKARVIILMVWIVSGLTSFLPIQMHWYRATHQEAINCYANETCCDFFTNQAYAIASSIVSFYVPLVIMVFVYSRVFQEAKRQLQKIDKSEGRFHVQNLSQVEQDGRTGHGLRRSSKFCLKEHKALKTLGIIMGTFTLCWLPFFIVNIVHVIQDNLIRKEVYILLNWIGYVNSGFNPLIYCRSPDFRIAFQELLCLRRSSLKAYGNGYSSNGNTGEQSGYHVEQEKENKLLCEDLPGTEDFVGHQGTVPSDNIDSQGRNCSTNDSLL
Muscarinic acetylcholine receptor M1 (Homo sapiens), sequence (P11229 whole entry, looked up): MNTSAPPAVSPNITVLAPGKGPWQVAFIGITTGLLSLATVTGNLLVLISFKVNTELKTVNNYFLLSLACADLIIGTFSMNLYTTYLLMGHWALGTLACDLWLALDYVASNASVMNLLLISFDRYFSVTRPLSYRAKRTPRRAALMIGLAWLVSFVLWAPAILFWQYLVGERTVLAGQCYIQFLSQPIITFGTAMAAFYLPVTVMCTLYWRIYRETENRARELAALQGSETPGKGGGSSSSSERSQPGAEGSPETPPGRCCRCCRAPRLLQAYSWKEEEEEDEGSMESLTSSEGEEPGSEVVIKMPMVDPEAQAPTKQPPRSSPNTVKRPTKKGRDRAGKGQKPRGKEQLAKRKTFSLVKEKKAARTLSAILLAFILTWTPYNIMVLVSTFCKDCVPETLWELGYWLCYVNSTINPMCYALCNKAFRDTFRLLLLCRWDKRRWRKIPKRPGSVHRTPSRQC
Gonadotropin-releasing hormone receptor (Homo sapiens), sequence (P30968 whole entry, looked up): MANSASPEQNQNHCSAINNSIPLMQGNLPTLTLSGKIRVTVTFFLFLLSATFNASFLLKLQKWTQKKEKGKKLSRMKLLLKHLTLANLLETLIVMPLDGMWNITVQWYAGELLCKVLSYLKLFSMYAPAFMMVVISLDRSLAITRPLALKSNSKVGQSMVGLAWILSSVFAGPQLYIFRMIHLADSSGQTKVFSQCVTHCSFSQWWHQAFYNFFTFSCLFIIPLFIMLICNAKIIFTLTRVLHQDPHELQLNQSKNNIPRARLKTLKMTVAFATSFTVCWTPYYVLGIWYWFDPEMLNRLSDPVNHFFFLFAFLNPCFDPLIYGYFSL
D(2) dopamine receptor (Homo sapiens), sequence (P14416 whole entry, looked up): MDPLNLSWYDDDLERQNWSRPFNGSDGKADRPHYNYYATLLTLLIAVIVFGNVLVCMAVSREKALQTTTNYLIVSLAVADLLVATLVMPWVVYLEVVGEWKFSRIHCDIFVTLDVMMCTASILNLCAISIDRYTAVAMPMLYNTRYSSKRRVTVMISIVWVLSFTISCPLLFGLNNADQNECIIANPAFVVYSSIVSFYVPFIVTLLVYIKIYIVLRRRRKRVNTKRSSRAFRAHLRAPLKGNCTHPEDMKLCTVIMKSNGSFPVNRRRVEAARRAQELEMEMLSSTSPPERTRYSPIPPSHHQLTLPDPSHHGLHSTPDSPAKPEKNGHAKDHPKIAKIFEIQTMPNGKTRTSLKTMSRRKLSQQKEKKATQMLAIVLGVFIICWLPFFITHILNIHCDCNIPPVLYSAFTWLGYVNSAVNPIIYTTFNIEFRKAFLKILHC
KiSS-1 receptor (Homo sapiens), sequence (Q969F8 whole entry, looked up): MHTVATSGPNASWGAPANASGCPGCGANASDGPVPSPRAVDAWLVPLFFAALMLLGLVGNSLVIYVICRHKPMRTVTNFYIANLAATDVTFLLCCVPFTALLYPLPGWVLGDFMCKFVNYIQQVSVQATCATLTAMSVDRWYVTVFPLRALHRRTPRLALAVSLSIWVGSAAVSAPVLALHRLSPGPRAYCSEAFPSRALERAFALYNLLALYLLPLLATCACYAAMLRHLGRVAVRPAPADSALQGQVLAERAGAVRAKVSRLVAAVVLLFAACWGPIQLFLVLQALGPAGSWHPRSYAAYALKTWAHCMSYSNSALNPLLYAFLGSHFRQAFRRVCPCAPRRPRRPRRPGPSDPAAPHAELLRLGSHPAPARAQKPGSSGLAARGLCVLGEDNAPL

O=C(O)c1cc(=O)[nH]c(=O)[nH]1
not listed: [20]
inactive: all other assays above

Cc1oc(C)c(C(=O)Nc2ccccc2)c1C
inactive: all assays above

CCC(C)CO (stereo not drawn)
not listed: [17] | [18]
inactive: all other assays above

CC(=O)O[C@@H]1C[C@@H]2CC[C@@]1(C)C2(C)C
not listed: [15] | [18]
inactive: all other assays above

O=Cc1cccc([N+](=O)[O-])c1
not listed: [13]
inactive: all other assays above

CC(=O)O[C@H]1C[C@@H]2CC[C@@]1(C)C2(C)C
not listed: [17] | [20]
inactive: all other assays above

O=S(=O)(O)CCS
not listed: [12] | [13] | [14] | [18]
inactive: all other assays above
